Source: PubChem BioAssay (Tox21)
Results filed as inconclusive are left out. Activity calls are given as the source filed them. Unless noted, calls come from the whole dose curve; as a rule, active = well fitted curve in the direction sought with a large enough effect in the repeat runs; inconclusive = weak or mixed curves; inactive = no such curve, though single readings can be large; an effect the other way counts as inactive or inconclusive.

Key:
[1] = qHTS assay for small molecule agonists of the p53 signaling pathway (AID 651631; calls by dose curve; note: nearly all actives have a fitted effect of over 15% in size; note: potency is the fitted concentration of half-maximal effect)
Procedure, shortened: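 HCT-116 cells carrying a beta-lactamase reporter under p53 response elements were dosed with compound for 16 h at 37 °C. LiveBLAzer B/G FRET substrate was then added for 2 h at room temperature, and fluorescence intensity was read to detect pathway agonism.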

[2] = qHTS assay for small molecules that induce genotoxicity in human embryonic kidney cells expressing luciferase-tagged ATAD5 (AID 651632); note: nearly all actives have a fitted effect of over 15% in size
Procedure, shortened: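 Genotoxicity read-out via ATAD5-luciferase: HEK293T cells, 16 hr compound incubation at 37C, Amplite detection.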

[3] = qHTS assay for small molecule agonists of the p53 signaling pathway - cell viability (AID 651633; calls by dose curve;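 note: p53RE-bla HCT reporter cells with a stable beta-lactamase p53 reporter; series mostly up to about 83 µM; nearly all actives have a fitted effect of over 30% in size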)
Procedure, shortened: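 Viability counter-read: CellTiter-Glo luminescence (30 min, room temperature) in the same p53RE-bla plates. These plates had been exposed to compounds for 16 h at 37 C.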

[4] = qHTS assay for small molecule disruptors of the mitochondrial membrane potential - cell viability (AID 720634; calls by dose curve;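 note: human HepG2 liver cancer cells; series mostly up to about 83 µM; nearly all actives have a fitted effect of over 20% in size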)
Procedure, shortened: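 Human hepatoma HepG2 cells were treated for 1 hr with test chemicals, then given m-MPI dye and CellTiter-Glo. Cell viability reflects luminescence proportional to cellular ATP.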

[5] = qHTS assay for small molecule disruptors of the mitochondrial membrane potential (AID 720635); note: potency is the fitted concentration of half-maximal effect
Procedure, shortened: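 Mitochondrial membrane potential tracked with Mito-MPS dye, red aggregates (ex 540/em 590 nm) against green monomers (ex 490/em 535 nm). Compound treatment 1 hr at 37C, dye 30 min in HepG2.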

[6] = qHTS assay to test for compound auto fluorescence at 590 nm (red) in HepG2 cells (AID 720674)
Procedure, shortened: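 1 hr compound incubation on HepG2 cells, 37 C, 5% CO2; plate read ex 540 nm / em 590 nm; intensities reported as Rose Bengal sodium equivalents.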

[7] = qHTS assay to test for compound auto fluorescence at 535 nm (green) in HepG2 cells (AID 720675)
[8] = qHTS assay to test for compound auto fluorescence at 460 nm (blue) in HEK293 cells (AID 720678)
Procedure, shortened: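 After cell attachment (4-5 hr, 37C), compounds were pinned onto HEK293 monolayers in 10% dialyzed FBS medium. The blue channel (405/460 nm) was read following overnight culture. Equivalency was calculated against triamterene.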

[9] = qHTS assay to test for compound auto fluorescence at 590 nm (red) in HEK293 cells (AID 720679)
Procedure, shortened: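 Plates of HEK293 cells (10% dialyzed FBS) are treated with 23 nL compound or DMSO vehicle after a 4-5 hr attachment period, incubated overnight at 37C, and read for red fluorescence at 540/590nm.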

[10] = qHTS assay to test for compound auto fluorescence at 535 nm (green) in HEK293 cells (AID 720680)
[11] = qHTS assay to test for compound auto fluorescence at 460 nm (blue) in HEK293 cell free culture (AID 720681)
Procedure, shortened: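 Blue fluorescence (Ex 405/Em 460 nm, triamterene-equivalent) was read immediately after pin transfer of compound or DMSO into medium (DMEM, 10% FBS) without cells.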

[12] = qHTS assay to test for compound auto fluorescence at 590 nm (red) in HEK293 cell free culture (AID 720683)
Procedure, shortened: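 Red-channel autofluorescence of compounds in culture medium (DMEM, 10% FBS), no cells, measured at 540/590 nm. Rose Bengal sodium is the reference fluorophore for equivalence.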

[13] = qHTS assay to test for compound auto fluorescence at 590 nm (red) in HepG2 cell free culture (AID 720684)
Procedure, shortened: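 Plate contents were MEM with 10% FBS plus test compound or DMSO, no cells. Fluorescence was recorded with 540 nm excitation and 590 nm emission.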

[14] = qHTS assay to test for compound auto fluorescence at 460 nm (blue) in HepG2 cell free culture (AID 720685)
Procedure, shortened: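 Compound (23 nL) or DMSO pinned into cell-free MEM with 10% FBS; blue fluorescence read at 405/460 nm excitation/emission, expressed as auto-fluorescence equivalency to triamterene.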

[15] = qHTS assay to test for compound auto fluorescence at 535 nm (green) in HepG2 cell free culture (AID 720686)
[16] = target: Glucocorticoid receptor (Homo sapiens) (UniProt P04150); experiment: qHTS assay to identify small molecule antagonists of the glucocorticoid receptor (GR) signaling pathway (AID 720692; active = well fitted inhibition curve with a large enough effect in the signal ratio in the repeat runs, not every such curve was filed as active; the % refers to the signal ratio; note: potency is the fitted concentration of half-maximal effect)
Procedure, shortened: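 Fluorescence from cleaved LiveBLAzer B/G FRET substrate reports GRE-driven beta-lactamase in HeLa cells; compounds are tested against 5 nM dexamethasone (final) over 18 h at 37 C, substrate incubation 2 h at room temperature.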

[17] = qHTS assay to test for compound auto fluorescence at 460 nm (blue) in HepG2 cells (AID 720687)
Procedure, shortened: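 Blue-channel autofluorescence (Ex/Em 405/460 nm, triamterene-equivalent) was measured after 1 hr compound exposure at 37 C, 5% CO2. Cells were HepG2, plated overnight at 37 C in MEM plus 10% FBS.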

[18] = target: Glucocorticoid receptor (Homo sapiens) (UniProt P04150); experiment: qHTS assay to identify small molecule agonists of the glucocorticoid receptor (GR) signaling pathway (AID 720691; active = well fitted activation curve with a large enough effect in the signal ratio in the repeat runs, not every such curve was filed as active; the % refers to the signal ratio)
Procedure, shortened: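 Beta-lactamase reporter activity, read as fluorescence intensity, was measured in GR-bla HeLa cells exposed to compounds for 18 h at 37 C and then loaded with LiveBLAzer B/G FRET substrate for 2 h at room temperature.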

[19] = qHTS assay for small molecules that induce genotoxicity in human embryonic kidney cells expressing luciferase-tagged ATAD5 - cell viability (AID 651634; calls by dose curve; note: nearly all actives have a fitted effect of over 25% in size)
Procedure, shortened: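 Live-cell protease activity (CellTiter-Fluor, fluorescence) indicates viability. HEK293T cells with luciferase-tagged ATAD5; 15.5 hr compound treatment at 37C.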

[20] = qHTS assay to test for compound auto fluorescence at 535 nm (green) in HEK293 cell free culture (AID 720682)
Procedure, shortened: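 Green-label autofluorescence (485 nm excitation, 535 nm emission) measured on compound added to cell-free culture medium (DMEM, 10% FBS). Output is expressed relative to fluorescein.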
% is set by controls: 0 for no effect and ±100 for the full control effect.

Glucocorticoid receptor (Homo sapiens), sequence (P04150 whole entry, looked up): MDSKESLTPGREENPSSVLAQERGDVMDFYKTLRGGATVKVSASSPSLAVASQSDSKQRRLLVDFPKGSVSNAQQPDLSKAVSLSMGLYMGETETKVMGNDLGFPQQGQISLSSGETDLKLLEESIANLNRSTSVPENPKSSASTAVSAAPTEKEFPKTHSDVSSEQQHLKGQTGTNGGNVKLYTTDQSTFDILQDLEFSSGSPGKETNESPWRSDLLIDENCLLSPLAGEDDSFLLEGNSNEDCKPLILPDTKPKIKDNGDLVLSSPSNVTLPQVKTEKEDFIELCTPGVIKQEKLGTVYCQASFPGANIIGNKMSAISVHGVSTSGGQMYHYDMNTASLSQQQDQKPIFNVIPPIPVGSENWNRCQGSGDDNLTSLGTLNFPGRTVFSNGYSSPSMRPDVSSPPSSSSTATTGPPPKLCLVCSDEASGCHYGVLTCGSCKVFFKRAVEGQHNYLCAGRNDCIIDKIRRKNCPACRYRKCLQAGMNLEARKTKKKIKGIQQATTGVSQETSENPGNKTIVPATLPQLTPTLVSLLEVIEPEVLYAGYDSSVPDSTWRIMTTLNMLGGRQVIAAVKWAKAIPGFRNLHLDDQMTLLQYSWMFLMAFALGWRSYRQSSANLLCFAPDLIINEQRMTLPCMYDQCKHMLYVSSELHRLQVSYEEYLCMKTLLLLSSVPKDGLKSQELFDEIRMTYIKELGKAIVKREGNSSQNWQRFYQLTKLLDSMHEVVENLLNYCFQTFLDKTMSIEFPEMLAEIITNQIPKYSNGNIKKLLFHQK

COc1cccc2c1cc([N+](=O)[O-])c1c(C(=O)O)cc3c(c12)OCO3
active: Potency [1] 2.43 µM | Potency [5] 48.6 µM | Potency [16] 13.8 µM
inactive: Potency [2] | Potency [3] | Potency [4] | outcome [6] | outcome [7] | outcome [8] | outcome [9] | outcome [10] | outcome [11] | outcome [12] | outcome [13] | outcome [14] | outcome [15]

OC(c1ccccc1)(c1ccccc1)C1CCNCC1
inactive: Potency [1] | Potency [2] | Potency [3] | Potency [4] | Potency [5] | fluorescence, relative to Rose Bengal [6] 0.0965% [at 18.6 µM] | fluorescence, % of fluorescein control [7] 0.0225% [at 18.6 µM] | fluorescence, % of triamterene [8] -0.0368% [at 18.6 µM] | fluorescence, % of fluorescent control [9] -0.0312% [at 18.6 µM] | fluorescence, % of fluorescein [10] 0.0137% [at 18.6 µM] | fluorescence, % of fluorescent control [11] 0.0014% [at 18.6 µM] | fluorescence, % of fluorescent control [12] 0.068% [at 18.6 µM] | fluorescence, % of Rose Bengal [13] -0.191% [at 18.6 µM] | fluorescence, % of fluorescent control [14] -0.0381% [at 18.6 µM] | fluorescence, % of fluorescein control [15] -0.0573% [at 18.6 µM] | fluorescence, % of fluorescent control [17] 0.186% [at 18.6 µM] | outcome [18]

CCCCN(CCCCO)N=O
inactive: Potency [1] | Potency [2] | Potency [3] | Potency [4] | Potency [5] | outcome [6] | outcome [7] | outcome [8] | outcome [9] | outcome [11] | outcome [13] | outcome [14] | outcome [15] | outcome [17] | outcome [18] | Potency [16]

C=C(C)CN(CC)c1c([N+](=O)[O-])cc(C(F)(F)F)cc1[N+](=O)[O-]
active: Potency [5] 30.6 µM
inactive: Potency [1] | Potency [2] | Potency [19] | Potency [4] | outcome [6] | outcome [7] | outcome [8] | outcome [9] | outcome [10] | outcome [11] | outcome [20] | outcome [12] | outcome [13] | outcome [14] | outcome [15] | outcome [18] | Potency [16]

NC(=O)O
inactive: Potency [1] | Potency [2] | Potency [19] | Potency [4] | Potency [5] | outcome [6] | outcome [7] | outcome [8] | outcome [9] | outcome [10] | outcome [11] | outcome [20] | outcome [12] | outcome [13] | outcome [14] | outcome [15] | outcome [17]

CC1=C(C(=O)Nc2ccccc2)S(=O)(=O)CCO1
inactive: Potency [2] | Potency [4] | outcome [6] | outcome [7] | outcome [8] | outcome [9] | outcome [10] | outcome [11] | outcome [12] | outcome [13] | outcome [14] | outcome [15] | outcome [17] | outcome [18]
active: Potency [1] 19.3 µM | Potency [16] 48.9 µM

ClC(Br)Br
inactive: Potency [1] | Potency [2] | Potency [19] | Potency [4] | outcome [6] | outcome [7] | outcome [8] | outcome [9] | outcome [10] | outcome [11] | outcome [20] | outcome [13] | outcome [14] | outcome [15] | outcome [17] | outcome [18] | Potency [16]

[Cl][Sn]([Cl])([Cl])[Cl]
inactive: Potency [1] | Potency [2] | Potency [3] | Potency [4] | Potency [5] | outcome [7] | outcome [8] | outcome [9] | outcome [10] | outcome [11] | outcome [13] | outcome [14] | outcome [15] | outcome [17] | outcome [18] | Potency [16]

O=C(Oc1ccc(Br)cc1)N1CCN2CCC1CC2
inactive: Potency [1] | Potency [2] | Potency [19] | Potency [4] | outcome [6] | outcome [7] | outcome [8] | outcome [9] | outcome [10] | outcome [11] | outcome [20] | outcome [13] | outcome [14] | outcome [15] | outcome [18] | Potency [16]

CC1=NNC(=O)N(/N=C/c2cccnc2)C1
inactive: Potency [1] | Potency [2] | Potency [19] | Potency [4] | Potency [5] | outcome [6] | outcome [7] | outcome [8] | outcome [9] | outcome [10] | outcome [20] | outcome [12] | outcome [13] | outcome [14] | outcome [15] | outcome [17]

CCCSC(=O)N(CCC)CCC
inactive: Potency [1] | Potency [2] | Potency [19] | Potency [4] | Potency [5] | outcome [6] | outcome [7] | outcome [8] | outcome [9] | outcome [12] | outcome [13] | outcome [14] | outcome [15] | outcome [17] | outcome [18]

CN1CCN(C(=O)O[C@H]2c3nccnc3C(=O)N2c2ccc(Cl)cn2)CC1
inactive: Potency [1] | Potency [2] | Potency [19] | Potency [4] | outcome [6] | outcome [7] | outcome [8] | outcome [9] | outcome [20] | outcome [13] | outcome [15]

CCCCOC(=O)c1ccccc1C(=O)O
inactive: Potency [1] | Potency [3] | Potency [4] | outcome [6] | outcome [7] | outcome [8] | outcome [9] | outcome [10] | outcome [11] | outcome [15] | outcome [17]

c1coc(-c2nc3ccccc3[nH]2)c1
inactive: Potency [1] | Potency [19] | outcome [6] | outcome [7] | outcome [8] | outcome [9] | outcome [10] | outcome [11] | outcome [20] | outcome [12] | outcome [15] | outcome [18] | Potency [16]
